# Values joined by “and” are separate entries in the source; they are usually repeats but may differ in a detail not shown here. Equal entries are not always repeated. In all, about 5,500 compounds went through this assay and about 2,000 (36%) were called active. Not shown: some 18% with an inconclusive outcome. Rule as the data show it: active = normalized growth mostly below about 0.91 (no sharp cut-off); inconclusive = no clear call, values can overlap the other calls; inactive = mostly above about 0.92. This is one part of the list.
# Assay: chemical genetic growth profiling, strain panel (AID 1159580);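 also: tested at 20 µM; growth read once vehicle control cultures reached saturation at 30 °C; 1 = growth at the plate median or of vehicle wells; lower values mean less growth of the strain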
# Settings: S. cerevisiae deletion strains, growth OD
smiles,measurement,setting,value
COc1ccc(-c2coc3c(O)c(OC)ccc3c2=O)cc1,normalized growth,"locus YAL021C, strain ccr4, stronger effect = lower value",0.907 (inactive)
same,normalized growth,"locus YAL026C, strain drs2, stronger effect = lower value",0.944 (inactive)
same,normalized growth,"locus YAL030W, strain snc1, stronger effect = lower value",0.966 (inactive)
same,normalized growth,"locus YBL061C, strain skt5, stronger effect = lower value",0.983 (inactive)
same,normalized growth,"locus YBR009C, strain hhf1, stronger effect = lower value",0.887 (active)
same,normalized growth,"locus YBR021W, strain FUR4, stronger effect = lower value",0.818 (active)
same,normalized growth,"locus YBR023C, strain chs3, stronger effect = lower value",0.887 (active)
same,normalized growth,"locus YBR171W, strain sec66, stronger effect = lower value",0.957 (inactive)
same,normalized growth,"locus YBR229C, strain ROT2, stronger effect = lower value",0.905 (active)
same,normalized growth,"locus YBR231C, strain swc5, stronger effect = lower value",0.893 (active)
same,normalized growth,"locus YBR279W, strain paf1, stronger effect = lower value",0.977 (inactive)
same,normalized growth,"locus YCL011C, strain gbp2, stronger effect = lower value",0.927 (inactive)
same,normalized growth,"locus YCL016C, strain dcc1, stronger effect = lower value",0.877 (active)
same,normalized growth,"locus YCL029C, strain bik1, stronger effect = lower value",0.914 (inactive)
same,normalized growth,"locus YCL069W, strain vba3, stronger effect = lower value",0.945 (inactive)
same,normalized growth,"locus YCR088W, strain abp1, stronger effect = lower value",0.973 (inactive)
same,normalized growth,"locus YDL005C, strain med2, stronger effect = lower value",1.01 (inactive)
same,normalized growth,"locus YDL035C, strain GPR1, stronger effect = lower value",0.874 (inactive)
same,normalized growth,"locus YDL040C, strain nat1, stronger effect = lower value",0.987 (inactive)
same,normalized growth,"locus YDL074C, strain BRE1, stronger effect = lower value",0.786 (inactive)
same,normalized growth,"locus YDL101C, strain DUN1, stronger effect = lower value",0.932 (inactive)
same,normalized growth,"locus YDL185W, strain tfp1, stronger effect = lower value",0.888 (active)
same,normalized growth,"locus YDL192W, strain arf1, stronger effect = lower value",0.837 (active)
same,normalized growth,"locus YDR001C, strain nth1, stronger effect = lower value",1 (inactive)
same,normalized growth,"locus YDR069C, strain doa4, stronger effect = lower value",1 (inactive)
same,normalized growth,"locus YDR101C, strain arx1, stronger effect = lower value",0.863 (active)
same,normalized growth,"locus YDR137W, strain rgp1, stronger effect = lower value",0.696 (active)
same,normalized growth,"locus YDR159W, strain sac3, stronger effect = lower value",0.797 (active)
same,normalized growth,"locus YDR162C, strain NBP2, stronger effect = lower value",0.755 (active)
same,normalized growth,"locus YDR195W, strain ref2",1.01 (inactive)
same,normalized growth,"locus YDR297W, strain sur2, stronger effect = lower value",0.967 (inactive)
same,normalized growth,"locus YDR318W, strain mcm21, stronger effect = lower value",0.871 (active)
same,normalized growth,"locus YDR334W, strain swr1, stronger effect = lower value",0.96 (inactive)
same,normalized growth,"locus YDR335W, strain msn5, stronger effect = lower value",0.93 (inactive)
same,normalized growth,"locus YDR388W, stronger effect = lower value",0.944 (inactive)
same,normalized growth,"locus YDR392W, strain spt3, stronger effect = lower value",0.383 (active)
same,normalized growth,"locus YDR502C, strain sam2, stronger effect = lower value",0.936 (inactive)
same,normalized growth,"locus YEL003W, strain gim4, stronger effect = lower value",0.944 (inactive)
same,normalized growth,"locus YEL037C, strain rad23, stronger effect = lower value",0.959 (inactive)
same,normalized growth,"locus YEL061C, strain CIN8 (second series), stronger effect = lower value",0.963 (inactive)
same,normalized growth,"locus YEL061C, strain CIN8, stronger effect = lower value",0.931 (inactive)
same,normalized growth,"locus YER015W, strain faa2, stronger effect = lower value",0.939 (inactive)
same,normalized growth,"locus YER016W, strain bim1, stronger effect = lower value",0.966 (inactive)
same,normalized growth,"locus YER110C, stronger effect = lower value",0.904 (inactive)
same,normalized growth,"locus YER111C, strain swi4, stronger effect = lower value",0.993 (inactive)
same,normalized growth,"locus YER155C, strain BEM2 (second series), stronger effect = lower value",0.54 (active)
same,normalized growth,"locus YER155C, strain BEM2, stronger effect = lower value",0.942 (inactive)
same,normalized growth,"locus YER167W, strain BCK2, stronger effect = lower value",0.87 (active)
same,normalized growth,"locus YFR010W, strain ubp6, stronger effect = lower value",1 (inactive)
same,normalized growth,"locus YGL078C, strain dbp3, stronger effect = lower value",0.959 (inactive)
same,normalized growth,"locus YGL086W, strain mad1, stronger effect = lower value",0.862 (active)
same,normalized growth,"locus YGL167C, strain pmr1, stronger effect = lower value",0.976 (inactive)
same,normalized growth,"locus YGL173C, strain kem1, stronger effect = lower value",0.97 (inactive)
same,normalized growth,"locus YGL227W, strain vid30, stronger effect = lower value",0.983 (inactive)
same,normalized growth,"locus YGL240W, strain doc1, stronger effect = lower value",0.851 (active)
same,normalized growth,"locus YGL248W, strain PDE1, stronger effect = lower value",0.906 (inactive)
same,normalized growth,"locus YGL253W, strain hxk2, stronger effect = lower value",0.954 (inactive)
same,normalized growth,"locus YGR135W, strain pre9, stronger effect = lower value",0.916 (inactive)
same,normalized growth,"locus YGR252W, strain gcn5, stronger effect = lower value",0.781 (inactive)
same,normalized growth,"locus YHR013C, strain ard1, stronger effect = lower value",0.966 (inactive)
same,normalized growth,"locus YHR027C, strain rpn1, stronger effect = lower value",0.98 (inactive)
same,normalized growth,"locus YHR030C, strain SLT2, stronger effect = lower value",0.943 (inactive) and 1.02 (inactive)
same,normalized growth,"locus YHR079C, strain IRE1 (second series), stronger effect = lower value",0.955 (inactive)
same,normalized growth,"locus YHR079C, strain IRE1, stronger effect = lower value",1.01 (inactive)
same,normalized growth,"locus YHR094C, strain hxt1, stronger effect = lower value",0.941 (inactive)
same,normalized growth,"locus YHR129C, strain ARP1, stronger effect = lower value",0.907 (active)
same,normalized growth,"locus YHR142W, strain chs7, stronger effect = lower value",0.832 (active)
same,normalized growth,"locus YHR200W, strain rpn10, stronger effect = lower value",0.902 (active)
same,normalized growth,"locus YIL066C, strain RNR3, stronger effect = lower value",0.757 (active)
same,normalized growth,"locus YIL073C, strain SPO22, stronger effect = lower value",0.824 (inactive)
same,normalized growth,"locus YIL125W, strain kgd1, stronger effect = lower value",0.948 (inactive)
same,normalized growth,"locus YIR030C, strain dcg1, stronger effect = lower value",0.944 (inactive)
same,normalized growth,"locus YJL092W, strain hpr5, stronger effect = lower value",0.982 (inactive)
same,normalized growth,"locus YJL095W, strain BCK1 (second series), stronger effect = lower value",0.959 (inactive)
same,normalized growth,"locus YJL095W, strain BCK1, stronger effect = lower value",0.757 (active) and 1 (inactive)
same,normalized growth,"locus YJL115W, strain asf1, stronger effect = lower value",0.943 (inactive)
same,normalized growth,"locus YJL129C, strain trk1, stronger effect = lower value",0.731 (active)
same,normalized growth,"locus YJL134W, strain LCB3, stronger effect = lower value",0.937 (inactive)
same,normalized growth,"locus YJL154C, strain vps35, stronger effect = lower value",0.974 (inactive)
same,normalized growth,"locus YJL164C, strain tpk1, stronger effect = lower value",0.941 (inactive)
same,normalized growth,"locus YJL166W, strain qcr8, stronger effect = lower value",0.828 (active)
same,normalized growth,"locus YJL168C, strain set2, stronger effect = lower value",0.954 (inactive)
same,normalized growth,"locus YJL187C, strain SWE1 (second series), stronger effect = lower value",0.904 (inactive)
same,normalized growth,"locus YJR066W, strain TOR1, stronger effect = lower value",0.959 (inactive)

# Reference: PubChem BioAssay AID1159580 (chemical genetic matrix, 2015)
